The values that follow come from PubChem BioAssay (NCATS).

The nature of test [1]: P-glycoprotein substrates identified in KB-8-5-11 adenocarcinoma cell line, qHTS therapeutic library screen (AID 1346987). Note: nearly all actives have a fitted effect of over 65% in size. Note: potency is the fitted concentration of half-maximal effect. The essentials: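 Compounds are pinned in dose-response onto KB-8-5-11 cells (500 cells/well, colchicine-free medium) and left 72 h at 37 degree C. CellTiter-Glo luminescence then yields AC50 values.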
For orientation: Quantitative high-throughput screening tests each substance at several concentrations.

The target in test [2] is Atrial natriuretic peptide receptor 1 (Homo sapiens) (UniProt P16066). Put plainly: Natriuretic polypeptide receptor (hNpr1) antagonism - Pilot screen (AID 1347049; calls by dose curve;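 note: HEK293 cells with hNpr1 and GloSensor cGMP luciferase stimulated by 0.1 nM hNppA; agonist-evoked cGMP luminescence read 20 min after hNppA addition; series mostly up to about 58 µM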). The essentials:
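Cells expressing receptor plus cGMP biosensor are seeded and incubated overnight at 37C, then loaded with GloSensor reagent (2% final) at room temperature for 2 h. Library compounds go on for 30 min. A pre-read precedes agonist (hNppA, 0.1 nM final) and a 20-min readout.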

The target of test [3] is Atrial natriuretic peptide receptor 2 (Homo sapiens) (UniProt P20594). Put plainly: Natriuretic polypeptide receptor (hNpr2) antagonism - Pilot subtype selectivity assay (AID 1347050; calls by dose curve). The essentials: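 Read-out: GloSensor luminescence (CCD imager), baseline vs post-stimulation. HEK293 cells expressing hNpr2; compounds pre-incubated 30-50 min at ambient temperature; hNppC 1 nM final, 20 min.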

Test [4] in a line: NS1 protein of Zika virus - qHTS assay to identify small molecule inhibitors in human HEK 293 cells (AID 1347053). Note: series mostly up to about 46 µM; nearly all actives have a fitted effect of over 55% in size. The essentials: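 Read-out is a two-antibody TR-FRET for ZIKV NS1, normalized between uninfected cells and infected cells. Compound added 1 h before MR766 infection at MOI 0.5; human HEK 293 cells incubated 24 h, 37 C.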
The target in test [5] is T1, Tyrosine-protein phosphatase non-receptor type substrate 1 (Homo sapiens) + Leukocyte surface antigen CD47 (Homo sapiens) (UniProt P78324+Q08722). In words: CD47-SIRPalpha protein protein interaction - LANCE assay qHTS validation (AID 1347057; active = well fitted curve in the direction sought with a large enough effect in the signal ratio, with a control signal flat, not every such curve was filed as active; the % refers to the signal ratio; note: series mostly up to about 38 µM). The essentials:
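Inhibition of soluble CD47/SIRPalpha ectodomain association by titrated compounds, measured as 665/615 nm time-resolved FRET ratio after sequential 30 min room-temperature incubations.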
(In general: In TR-FRET formats the signal depends on donor and acceptor labels being close together.)

Test [6] has as its target T1, Tyrosine-protein phosphatase non-receptor type substrate 1 (Homo sapiens) + Leukocyte surface antigen CD47 (Homo sapiens). In words: CD47-SIRPalpha protein protein interaction - HTRF assay qHTS validation (AID 1347058; active = well fitted curve in the direction sought with a large enough effect in the signal ratio, not every such curve was filed as active; the % refers to the signal ratio; note: series mostly up to about 38 µM). The essentials:
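Soluble extracellular domains (6His-CD47, Avi-tag-biotinylated SIRPalpha) in PBS pH 7.4 with 0.05% IGEPAL CA-630. Compounds were preincubated 30 min at RT with CD47 and anti-His-Eu, then SIRPalpha and SAV-XL665 were added. TR-FRET 665/615 ratio.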

The target is the same in test [7]. Put plainly: CD47-SIRPalpha protein protein interaction - Alpha assay qHTS validation (AID 1347059).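 Note: bead proximity luminescence from CD47 binding SIRPalpha after compound preincubation with SIRPalpha.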 The method in brief: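 In PBS (pH 7.4) with 0.05% IGEPAL CA-630, compound is preincubated with biotin-Avi-SIRPalpha ectodomain before His-CD47 ectodomain and affinity beads are added. Light-protected room-temperature incubations; AlphaScreen readout.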

The structures appear in SMILES notation. Where “and” joins values, the source holds several entries; their conditions need not be identical. Identical values can stand only once. Inconclusive results are not listed. Calls of active or inactive are those of the source. Unless noted, calls come from the whole dose curve; as a rule, active = well fitted curve in the direction sought with a large enough effect; inconclusive = small, poorly fitted or top-dose-only effect, or another doubt; inactive = no such curve, though single readings can be large; an effect the other way counts as inactive or inconclusive.

T1 sequence (P78324 whole entry, looked up, the tested form may be a part): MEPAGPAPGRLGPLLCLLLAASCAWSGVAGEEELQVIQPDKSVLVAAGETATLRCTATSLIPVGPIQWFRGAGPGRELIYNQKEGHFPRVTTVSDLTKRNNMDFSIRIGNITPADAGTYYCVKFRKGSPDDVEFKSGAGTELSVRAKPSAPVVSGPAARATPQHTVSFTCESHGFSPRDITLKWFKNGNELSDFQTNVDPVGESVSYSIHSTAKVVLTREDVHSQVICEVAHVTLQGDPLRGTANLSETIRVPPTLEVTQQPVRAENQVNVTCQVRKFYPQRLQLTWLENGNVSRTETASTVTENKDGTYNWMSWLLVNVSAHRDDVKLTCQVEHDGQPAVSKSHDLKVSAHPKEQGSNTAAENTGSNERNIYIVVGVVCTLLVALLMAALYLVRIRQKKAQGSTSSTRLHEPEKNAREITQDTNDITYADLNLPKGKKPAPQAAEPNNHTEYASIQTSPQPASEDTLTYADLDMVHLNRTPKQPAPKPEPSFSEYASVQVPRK
T1 sequence (Q08722 whole entry, looked up, the tested form may be a part): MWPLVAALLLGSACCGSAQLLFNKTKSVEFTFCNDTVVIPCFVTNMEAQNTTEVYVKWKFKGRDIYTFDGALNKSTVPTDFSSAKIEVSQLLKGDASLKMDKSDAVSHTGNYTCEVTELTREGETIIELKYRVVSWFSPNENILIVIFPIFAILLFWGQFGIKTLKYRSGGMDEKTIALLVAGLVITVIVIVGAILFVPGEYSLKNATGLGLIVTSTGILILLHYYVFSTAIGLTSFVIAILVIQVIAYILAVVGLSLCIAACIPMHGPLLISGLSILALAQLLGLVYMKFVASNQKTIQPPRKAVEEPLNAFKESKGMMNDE
Atrial natriuretic peptide receptor 2 (Homo sapiens), sequence (P20594 whole entry, looked up): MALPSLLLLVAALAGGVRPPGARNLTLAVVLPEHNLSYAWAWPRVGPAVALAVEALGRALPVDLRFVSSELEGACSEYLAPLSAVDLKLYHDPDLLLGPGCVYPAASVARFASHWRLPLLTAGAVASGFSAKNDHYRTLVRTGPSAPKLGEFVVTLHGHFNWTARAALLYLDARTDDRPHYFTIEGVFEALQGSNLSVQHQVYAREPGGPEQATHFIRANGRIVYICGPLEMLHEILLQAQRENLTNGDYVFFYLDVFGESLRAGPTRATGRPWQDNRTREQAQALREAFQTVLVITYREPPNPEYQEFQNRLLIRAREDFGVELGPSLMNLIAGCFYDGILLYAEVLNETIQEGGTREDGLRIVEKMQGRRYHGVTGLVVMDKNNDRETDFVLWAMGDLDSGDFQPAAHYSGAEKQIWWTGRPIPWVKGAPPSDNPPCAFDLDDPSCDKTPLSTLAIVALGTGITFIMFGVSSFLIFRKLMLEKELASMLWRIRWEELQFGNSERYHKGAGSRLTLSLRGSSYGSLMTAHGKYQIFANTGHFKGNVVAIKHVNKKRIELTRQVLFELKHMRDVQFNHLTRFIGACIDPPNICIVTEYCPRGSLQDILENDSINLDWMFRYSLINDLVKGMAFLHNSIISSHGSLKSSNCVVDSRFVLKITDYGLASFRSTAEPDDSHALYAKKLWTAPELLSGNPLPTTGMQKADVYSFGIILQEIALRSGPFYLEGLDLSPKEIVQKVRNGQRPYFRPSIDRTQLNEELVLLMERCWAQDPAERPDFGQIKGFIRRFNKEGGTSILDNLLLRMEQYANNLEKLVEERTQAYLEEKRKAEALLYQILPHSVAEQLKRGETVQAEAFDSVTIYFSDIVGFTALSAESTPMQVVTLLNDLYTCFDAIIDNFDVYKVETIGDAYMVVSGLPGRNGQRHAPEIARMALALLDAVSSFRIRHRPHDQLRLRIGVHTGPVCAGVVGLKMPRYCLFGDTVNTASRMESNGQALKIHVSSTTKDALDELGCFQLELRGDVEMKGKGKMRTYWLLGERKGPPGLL
Atrial natriuretic peptide receptor 1 (Homo sapiens), sequence (P16066 whole entry, looked up): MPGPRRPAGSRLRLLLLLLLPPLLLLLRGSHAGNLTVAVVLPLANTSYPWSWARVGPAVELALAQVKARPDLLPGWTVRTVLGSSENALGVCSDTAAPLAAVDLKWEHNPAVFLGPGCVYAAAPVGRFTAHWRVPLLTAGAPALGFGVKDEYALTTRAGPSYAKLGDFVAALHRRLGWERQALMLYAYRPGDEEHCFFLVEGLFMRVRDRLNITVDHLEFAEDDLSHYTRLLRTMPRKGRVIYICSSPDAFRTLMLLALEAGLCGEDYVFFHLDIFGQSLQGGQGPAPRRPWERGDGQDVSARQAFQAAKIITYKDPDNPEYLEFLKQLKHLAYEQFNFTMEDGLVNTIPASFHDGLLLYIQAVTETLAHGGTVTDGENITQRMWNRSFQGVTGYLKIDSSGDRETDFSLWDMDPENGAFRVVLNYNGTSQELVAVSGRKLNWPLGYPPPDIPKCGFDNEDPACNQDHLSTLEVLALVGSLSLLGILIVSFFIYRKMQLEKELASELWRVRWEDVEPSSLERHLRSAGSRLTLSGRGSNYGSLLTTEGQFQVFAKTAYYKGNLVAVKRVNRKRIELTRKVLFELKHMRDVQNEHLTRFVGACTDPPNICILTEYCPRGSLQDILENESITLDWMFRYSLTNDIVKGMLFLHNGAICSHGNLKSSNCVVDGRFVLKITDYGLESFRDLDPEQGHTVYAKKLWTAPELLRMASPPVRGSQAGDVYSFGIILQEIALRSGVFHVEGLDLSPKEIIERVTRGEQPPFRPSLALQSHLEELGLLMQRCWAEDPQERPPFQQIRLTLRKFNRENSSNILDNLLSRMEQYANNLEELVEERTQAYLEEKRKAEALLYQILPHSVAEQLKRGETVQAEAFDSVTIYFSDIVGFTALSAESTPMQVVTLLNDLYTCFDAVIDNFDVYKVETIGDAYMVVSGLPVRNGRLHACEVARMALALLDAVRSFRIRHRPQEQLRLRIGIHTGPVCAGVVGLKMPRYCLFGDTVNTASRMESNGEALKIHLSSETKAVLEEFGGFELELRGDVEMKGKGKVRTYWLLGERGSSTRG

Take `O=C(NCCN1CCOCC1)c1ccc(Cl)cc1`: the Potency result in test [1] and in test [4] was “inactive” throughout. For the same molecule, the result in test [2], in test [3], in test [5], in test [6] and in test [7] was inactive.
For `CN1C[C@H]2c3ccccc3Oc3ccc(Cl)cc3[C@@H]2C1`, the Potency entry in test [1] is “inactive”.
Regarding `CC1(C)O[C@H]2C[C@@H]3[C@H]4CCC5=CC(=O)C=C[C@]5(C)[C@@]4(F)[C@@H](O)C[C@]3(C)[C@]2(C(=O)CO)O1`, the Potency entry in test [1] and in test [4] was “inactive” throughout.
On to `N[C@@]1(C(=O)O)CS(=O)(=O)[C@H]2[C@H](C(=O)O)[C@H]21`, for which the Potency entry in test [1] and in test [4] was “inactive” in each case.
As for `O=C(O)c1cc(-c2ccccc2)nc2ccccc12`, the Potency result in test [1] and in test [4] was “inactive” throughout.
On to `CC(C)(Cc1ccc2ccccc2c1)NC[C@@H](O)COc1cccc(Cl)c1C#N`, for which the Potency entry in test [1] and in test [4] was “inactive” in each case.
Consider `CCc1ccc(C=C2SC(=S)NC2=O)cc1`, for which the Potency entry in test [1] and in test [4] was “inactive” in each case.
In the case of `COc1ccc2c(Oc3ccc(NC(=O)c4c(C)n(CC(C)(C)O)n(-c5ccccc5)c4=O)nc3)ccnc2c1`, the Potency entry in test [1] and in test [4] was “inactive” in each case.
Turning to `NC(=O)NN=Cc1ccc([N+](=O)[O-])o1`, the Potency entry in test [1] and in test [4] was “inactive” each time.
Turning to `Cc1nnc(C(C)C)n1C1C[C@H]2CC[C@@H](C1)N2CC[C@H](NC(=O)C1CCC(F)(F)CC1)c1ccccc1` (some centres not stated), the Potency entry in test [1] and in test [4] was “inactive” each time.
On to `CC[C@]1(O)C[C@@H]2CN(CCc3c([nH]c4ccccc34)[C@@](C(=O)OC)(c3cc4c(cc3OC)N(C)[C@H]3[C@@](O)(C(=O)OC)[C@H](OC(C)=O)[C@]5(CC)C=CCN6CC[C@]43[C@@H]65)C2)C1`, for which the Potency in test [1] was 5.8 µM (active) and 5.17 µM (active) and 1.16 µM (active). The Potency entry in test [4] is “inactive”.
In the case of `COc1cc(NC(=O)c2ccc(-c3ccc(Cl)cc3)o2)cc(OC)c1`, the Potency entry in test [1] and in test [4] was “inactive” throughout.
Regarding `O=C(NC1CCOCC1)c1ccc(-c2cc(-c3cn[nH]c3-c3ccccn3)ccn2)cc1`, the Potency entry in test [1] and in test [4] was “inactive” in each case.
Turning to `N#CC1(c2ccc(NC(=O)c3cccnc3NCc3ccncc3)cc2)CCCC1`, the Potency result in test [1] and in test [4] was “inactive” each time.
In the case of `O=C1NC(=O)C(=Cc2ccc3nccnc3c2)S1`, the Potency result in test [1] and in test [4] was “inactive” in each case.
For the molecule `CC(C)C(=O)Oc1ccc(CO)cc1[C@H](CCN(C(C)C)C(C)C)c1ccccc1`, the Potency result in test [1] and in test [4] was “inactive” in each case.
As for `CN(C)c1cc(NC(=O)CNC(C)(C)C)c(O)c2c1C[C@@H]1C[C@H]3[C@H](N(C)C)C(=O)C(C(N)=O)=C(O)[C@@]3(O)C(=O)C1=C2O`, the Potency result in test [1] and in test [4] was “inactive” in each case.
Regarding `Oc1ccc(C2CCN(c3ccnc4ccccc34)CC2)cc1O`, the Potency entry in test [1] and in test [4] was “inactive” in each case.
On to `O=C(CCc1ccc(O)cc1)c1c(O)cc(O)cc1O[C@@H]1O[C@H](CO)[C@H](O)[C@H](O)[C@H]1O`, for which the Potency entry in test [1] and in test [4] was “inactive” each time.
